Assay outcomes from PubChem BioAssay.
NPR1 activator: GC-A (human) enzyme activation | P16066 | HEK293 GC-A cells, cGMP TR-FRET, EC30 ANP; 0% at EC30 ANP, 100% saturating ANP | activation, % at 10 µM | 370,000 tested, 0.14% active | AID 1671463; in the data active = activation above about 40%
Exocytosis inh: blocks lytic granule exocytosis; TALL-104 LAMP-1 surface exposure, flow cytometry; cells stimulated with thapsigargin and PMA; inhibition, % at 10 µM; 360,000 tested, 0.66% active;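 active = inhibition above about 55%, limit read from the data; inconclusive = no clear call, values can overlap the other calls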
Myeloid diff MLP: myeloid differentiation induction | ER-HoxA9 myeloid progenitors, lysozyme-GFP differentiation, flow cytometry | calls only at 10 µM | 360,000 tested, 1% active | AID 624256;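 active = normalized GFP-positive differentiation at or above the plate's own cutoff, the solvent-only control mean plus 3 SD; inconclusive = no clear call, values can overlap the other calls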;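 note: cells exposed to compound for four days before flow analysis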
GC-B act: GC-B (human) receptor activation. 370,000 tested, 0.11% active. activation, % at 10 µM. P20594. HEK293-GC-B cells, CNP EC30, cGMP TR-FRET; 0% at EC30 CNP, 100% saturating CNP;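 active = activation at 10 µM reaching about 35% in either raw or pattern-adjusted values, limit read from the data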
Target sequence (P20594 whole entry, looked up): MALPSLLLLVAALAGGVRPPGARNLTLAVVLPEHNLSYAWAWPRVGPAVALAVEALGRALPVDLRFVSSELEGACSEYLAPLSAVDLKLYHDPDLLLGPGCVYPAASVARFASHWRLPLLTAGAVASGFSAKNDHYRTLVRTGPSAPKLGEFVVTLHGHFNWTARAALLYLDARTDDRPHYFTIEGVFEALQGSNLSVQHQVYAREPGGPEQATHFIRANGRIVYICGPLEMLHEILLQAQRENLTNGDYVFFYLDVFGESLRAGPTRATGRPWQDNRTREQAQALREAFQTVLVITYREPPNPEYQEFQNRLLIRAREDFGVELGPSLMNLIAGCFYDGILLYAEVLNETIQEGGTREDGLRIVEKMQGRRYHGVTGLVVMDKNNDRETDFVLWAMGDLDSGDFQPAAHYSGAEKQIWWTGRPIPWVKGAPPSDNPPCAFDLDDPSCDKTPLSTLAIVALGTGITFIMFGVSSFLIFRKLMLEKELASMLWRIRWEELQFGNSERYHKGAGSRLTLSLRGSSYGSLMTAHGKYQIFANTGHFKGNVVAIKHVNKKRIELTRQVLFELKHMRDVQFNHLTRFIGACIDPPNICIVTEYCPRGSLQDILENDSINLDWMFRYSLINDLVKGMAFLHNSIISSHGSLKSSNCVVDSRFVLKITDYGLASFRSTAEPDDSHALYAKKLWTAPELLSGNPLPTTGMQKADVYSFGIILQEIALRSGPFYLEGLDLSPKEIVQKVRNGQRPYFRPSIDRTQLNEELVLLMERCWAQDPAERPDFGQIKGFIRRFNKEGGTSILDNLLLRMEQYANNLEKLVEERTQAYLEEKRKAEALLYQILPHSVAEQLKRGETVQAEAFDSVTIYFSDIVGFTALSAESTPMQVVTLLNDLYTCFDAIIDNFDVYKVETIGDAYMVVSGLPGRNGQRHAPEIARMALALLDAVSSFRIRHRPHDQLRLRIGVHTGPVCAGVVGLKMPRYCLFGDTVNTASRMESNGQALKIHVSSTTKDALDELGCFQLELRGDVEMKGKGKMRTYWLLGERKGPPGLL
Large screens that a line does not name were inactive. This is a sample that favours compounds with a hit; in the whole collection about 1.8% have one here.

CCOC(=O)N1CCN(C(=O)CCC(=O)c2ccc(OCC)cc2)CC1	none
CCc1ccc(C2CC3C(CN2S(=O)(=O)c2ccc(C)cc2)C(=O)CC(c2ccc(CC)cc2)N3S(=O)(=O)c2ccc(C)cc2)cc1 (centres undefined)	none
CC(C)(C)OC(=O)N1CC=C2C(C#N)=C(N)C(C#N)(C#N)C(c3cccs3)C2C1 (centres undefined)	none
Nc1cnc(Nc2ccc(Br)cc2)nc1N	Myeloid diff MLP active
C[C@@H]1CC=C[C@H]2[C@H]1C(=O)N(Cc1ccccc1)[C@H]2c1ccc(F)c(-c2ccc(N(C)C)cc2)c1	none
N=c1c2c(-c3ccccc3)c(-c3ccccc3)n(Cc3ccccc3)c2ncn1C1CCOCC1	none (no result: Exocytosis inh, Myeloid diff MLP)
O=S(=O)(Nc1nc2ccccc2nc1NCc1ccco1)c1cccs1	Myeloid diff MLP active
COc1ccc2c(c1)-c1c(sn(-c3ccc(OC)c(OC)c3)c1=S)C(C)(C)N2	Exocytosis inh 66
Cn1nc(-c2ccc(Cl)cc2)c2cc(C(=O)N3CCN(c4ccccn4)CC3)sc21	Myeloid diff MLP active (no result: NPR1 activator, GC-B act)
COc1ccc(OCC(O)CN(CCO)CC(O)Cn2ccc3ccccc32)cc1 (centres undefined)	none
Cc1nnc(SCC(=O)N(C2CCCCC2)C2CCS(=O)(=O)C2)n1N (centres undefined)	none
Clc1ccc(/C=N/NC2=Nc3cccc4cccc2c34)cc1	Myeloid diff MLP active
COc1cc(/C(C)=N/NC(=S)NC(C)C)cc(OC)c1OC	GC-B act 39
COc1ccc(Nc2c(CCc3ccccc3)nc3nc(C)cc(C)n23)cc1	none
Nc1nc(SCC(=O)NC2CCCCC2)n[nH]1	Exocytosis inh 76
Fc1ccc(-c2nc3ccc(Br)cn3c2Cc2ccccc2C(F)(F)F)cc1	none
CC(=O)Oc1ccc(N(C(C)=O)S(=O)(=O)c2ccc(C)cc2)c2ccccc12	Myeloid diff MLP active
C=CCN1C(=O)[C@H](CC(=O)NCCCC)[C@@]2(C(=O)OCC)CCCC=C12	none (no result: Exocytosis inh, Myeloid diff MLP)
COC(=O)C(C)Oc1cc(OC(C)C(=O)OC)c2c(-c3ccccc3)cc(=O)oc2c1 (centres undefined)	Exocytosis inh 62.7
CCCCCNC(=O)C(C1CC1)n1c(=O)c(-c2ccco2)nc2ccccc21 (centres undefined)	none
Cc1cccc(N2CCN(C(=O)c3cc4c(=O)n(C)c5ccccc5c4n3C)CC2)c1C	Myeloid diff MLP active
COC(=O)c1ccc(C2c3[nH]c4ccccc4c3C[C@H]3C(=O)N(C4CC4)CC(=O)N23)cc1 (some centres undefined)	NPR1 activator 55.0
Cc1cc(C(C)(C)C)cc(C)c1C[n+]1ccc2ccccc2c1	Myeloid diff MLP active
CCOC(=O)c1c(C)[nH]c(C(=O)COC(=O)c2[nH]c(C)c(C(C)=O)c2C)c1C	Myeloid diff MLP active
CCOC(=O)c1[nH]c(C)c(C(=O)OCC)c1C	none
O=C(CCNc1ccc(Cc2ccncc2)cc1)c1ccc([N+](=O)[O-])cc1	Exocytosis inh 90
Fc1ccc(NC2CCC23CCC(c2ccccc2)CC3)cc1C(F)(F)F (centres undefined)	none (no result: Exocytosis inh, Myeloid diff MLP)
CCOc1ccc(CCNC(=O)CN2C(=O)NC3(CCCCC3C)C2=O)cc1OCC (centres undefined)	none
Cc1ccc(S(=O)(=O)C[C@@H]2OC[C@H](CO)N2S(=O)(=O)c2ccc(C)cc2)cc1	none
CCCCN(C)CCNC(=O)c1cc2c(-c3ccccc3F)nn(C)c2s1	Myeloid diff MLP active
O=C1N(Cc2cccc(Cl)c2)C[C@@H]2C[C@@H](c3c[nH]c4ccccc34)N3CCC[C@@]123	Myeloid diff MLP active
COc1ccc(CSc2nnc(SCC(=O)Nc3ccccc3-c3ccccc3)s2)cc1	none (no result: Exocytosis inh, Myeloid diff MLP)
CN(C)c1ccc(CNCCC(Cc2ccccc2)c2ccco2)cc1 (centres undefined)	none
NNC(=O)c1cc2c(N3CCC(Cc4ccccc4)CC3)ncnc2s1	Myeloid diff MLP active
O=S1(=O)CC(N2CCN(CCO)CC2)CN1Cc1cn(Cc2ccccc2C(F)(F)F)nn1 (centres undefined)	none
CCN(CC)C(=O)Cn1nc(Cc2ccncc2)c2ccccc2c1=O	none (no result: Exocytosis inh, Myeloid diff MLP)
C[C@H]1CN([C@@H](C)CO)S(=O)(=O)c2ccc(Br)cc2O[C@H]1CN(C)C(=O)c1ccccc1F	none (no result: Exocytosis inh, Myeloid diff MLP)
CC(=O)C(C(C)=O)c1c(Cl)c(O)c(O)c2c(C(=O)c3ccccc3)coc12	Exocytosis inh 91
COc1ccc(-n2nc(C#N)c(Cl)cc2=O)cc1	NPR1 activator 47, Myeloid diff MLP inconclusive
COc1ccc(-c2ccc(/C=N/NC(=O)c3cccnc3)o2)c([N+](=O)[O-])c1	Myeloid diff MLP active
O=c1c2ccc([N+](=O)[O-])cc2ncn1CCOc1ccccc1	Myeloid diff MLP active
Cc1[nH]c2ccccc2c1/C=N/Nc1nc2ccccc2[nH]1	Exocytosis inh 71.8
O=C(Nc1cc(S(=O)(=O)N2CCOCC2)ccc1N1CCCC1)c1cc2c(s1)CCCC2	none (no result: Exocytosis inh, Myeloid diff MLP)
